# Values joined by “and” are separate entries in the source; they are usually repeats but may differ in a detail not shown here. Equal values may be shown once. About 83,000 compounds went through this panel and 20% of them were active in at least one assay; those are over-represented in the sample as a whole.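 A percent growth of 40 corresponds to 60% growth inhibition; 0 means no net growth; -100 means all cells died. Active threshold: below 10.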 Values without a mark were called inactive. Active and inactive are the calls of the source.
# Tested on: MDA-MB-468 breast
# Test: NCI-60 one-dose screen, 48 h (100 = growth as untreated, 0 = no growth, -100 = all killed)
# Conditions: 10 µM unless noted
row,SMILES,growth
1,CCc1c2c(nc3ccc(OCc4ccc(B(O)O)cc4)cc13)-c1cc3c(c(=O)n1C2)COC(=O)[C@]3(O)CC,-48.4% (active)
2,COc1ccc2[nH]cc(-c3nc(-c4c[nH]c5ccncc45)cs3)c2c1,-33.9% (active)
3,O=C(O)c1cccc([N+](=O)[O-])c1O,102%
4,O=C(NC1CCNCC1)c1[nH]ncc1NC(=O)c1c(Cl)cccc1Cl,-37.2% (active)
5,COc1ccc(-c2nn(-c3ccc(Cl)cc3)cc2-c2nc3ccccc3[nH]2)cc1,106%
6,CC(=O)O[C@H]1CC[C@]2(C)[C@H]3CC=C4[C@@H]5[C@H](C)[C@@H](C)CC[C@]5(C(=O)NCCNCCNCCN)CC[C@@]4(C)[C@]3(C)CC[C@H]2C1(C)C,69.2%
7,CC(=O)ON=C1C=CC(=C(C#N)c2ccccc2)C=C1,19%
8,Cc1ncsc1CCO,99.2% and 107%
9,Cc1ccc(C(NC(=O)c2ccccc2)c2ccc3cccnc3c2O)cc1 (stereo not given),-26.6% (active)
10,COc1ccc(C(=S)N2CCN(c3cccc(Cl)c3)CC2)cc1,88.4%
11,C[n+]1ccccc1C[n+]1ccccc1,117%
12,COc1ccc(-n2c(-c3ccc(NC(=O)CCCl)cc3)nnc2-c2cc(OC)c(OC)c(OC)c2)cc1,-11.1% (active)
13,COc1ccc(-c2nn(-c3cccc(Cl)c3)cc2-c2cc(-c3ccc(Br)cc3)[nH]c(=O)c2C#N)cc1,75.1%
14,Cc1c2cnccc2c(C)c2c1c1cc(C#N)ccc1n2C,-46.9% (active)
15,O=C1NC(=C(Cl)Cl)/C(=N/S(=O)(=O)NCCc2c[nH]c3ccccc23)N1,-3.27% (active)
16,COc1ccc(C2C3=C(COC3=O)N(CCO)c3cc4c(cc32)CCC4)cc1 (stereo not given),7.26% (active)
17,CCCCCC(=O)Oc1ccc(/C(=C(\C)c2ccc(OC)cc2)c2ccc(OCCN3CCCCC3)cc2)cc1,85.3%
18,CN1CCN(Cc2ccc(NC(=O)c3[nH]ncc3Nc3ccnc4ccnn34)cc2)CC1,65.6%

row,SMILES,growth
1,COc1ccc(-c2nc3sccn3c2-c2ccnc(NCCNS(=O)(=O)c3ccc(C(F)(F)F)cc3)n2)cc1,30.2%
2,COc1cc(OC)c2c(=O)c3c(CC=C(C)C)cc(OC)c(O)c3oc2c1,110%
3,O=C1CC(c2cccc(F)c2)c2c(n[nH]c2-c2ccc(Cl)cc2)N1 (stereo not given),68.4%
4,O=C(Nc1ccc(Cl)cc1)c1cc(-c2ccc(F)cc2)c2sc(=O)[nH]c2n1,-8.3% (active)
5,Cc1nc2ccccc2c(/C=C/c2ccc(Cl)cc2)c1C(=O)/C=C/c1ccc(Cl)cc1,-50.9% (active)
6,CC(=O)CC(c1ccccc1)c1c(C)[nH]c2ccccc12 (stereo not given),106%
7,CCN1CCN(c2cc(-c3cn[nH]c3-c3cc(C)cc(OC)c3)nc(-c3cccnc3)n2)CC1,54.3%
8,CN(C)CCCCNc1ccc(NCCCCN(C)C)c2c1C(=O)c1c(O)ccc(O)c1C2=O,96.8%
9,Oc1c(CN2CCC(N3CCOCC3)CC2)cc(Cc2cc(CN3CCC(N4CCOCC4)CC3)c(O)c3ncccc23)c2cccnc12,9.12% (active)
10,COc1ccc(C2CC(c3ccc4ccccc4c3)=NN2c2nc(O)c(C3=c4cc(Cl)ccc4=NC3=O)s2)cc1 (stereo not given),-73.9% (active)
11,O=C(CCN1CCOCC1)Nc1ccc(Cn2nnc3c2C(=O)c2nnn(Cc4ccc(NC(=O)CCN5CCOCC5)cc4)c2C3=O)cc1,-72.2% (active)
12,C=CCn1c(SCC(=O)Nc2ccc(C(=O)/C=C/c3ccc(OC)cc3)cc2)nnc1-c1ccc(OC)c(OC)c1,75%
13,S=C(c1ccc2c(c1)OCO2)N1CCN(c2ccccc2Cl)CC1,80.8%
14,O=C(N=Nc1c(O)[nH]c2ccc(Br)cc12)c1cc(-c2ccccc2)on1,109%
15,O=C(N/N=C/c1ccncc1)c1ccccc1Nc1cccc(C(F)(F)F)c1,48.7%
16,O=C(Nc1cccc(-n2ccc3c(NC(=O)c4ccccc4)nccc32)c1)Nc1ccc(Cl)c(C(F)(F)F)c1,-3.83% (active)
17,CCCCCCCCCCCC(=O)[O][Sn]([CH2]CCC)([CH2]CCC)[CH2]CCC,-79.4% (active)
